Data published in PubChem BioAssay AID1347414 (National Center for Advancing Translational Sciences (NCATS), 2020).
Results filed as inconclusive are left out. Values without a mark were called inactive. Activity calls are given as the source filed them. Calls come from the whole dose curve; as a rule, active = well fitted inhibition curve with a large enough effect; inconclusive = small, poorly fitted or top-dose-only effect; inactive = no such curve, though single readings can be large or run the other way.
% is set by controls: 0 for no effect and ±100 for the full control effect; potency is the fitted concentration of half-maximal effect.

Experiment: qHTS to identify inhibitors of the type 1 interferon - major histocompatibility complex class I in skeletal muscle: Secondary screen by immunofluorescence; note: nearly all actives have a fitted effect of over 70% in size;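 for activity change, negative = inhibition: digitonin at 100 µM served as the cytotoxic control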
Conditions: C25cl48 myoblasts, IFN-b induced HLA-ABC immunofluorescence, 24 h, Viability; series mostly up to 49.8 µM; activity change, negative = inhibition: at the top concentration
Procedure, shortened: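 Immortalized human myoblasts C25cl48 were stimulated with 4.0 ng/ml IFN-beta and exposed to an 11-point 1:3 compound titration, top 50 uM, for 24 h at 37 C. They were then fixed and immunostained for HLA-ABC, and quantified by laser scanning cytometry.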
For `O=c1[nH]c2ccc(Cl)cc2c(N[C@@H]2CN3CCC2CC3)c1-c1nc2ccccc2[nH]1`, the Potency was 4.58 µM (active).
For `Cc1sc2c(c1C)C(c1ccc(Cl)cc1)=N[C@@H](CC(N)=O)c1nnc(C)n1-2`, the “activity change, negative = inhibition” value was 5.41%.
With `COC(=O)[C@@]12OC[C@]34[C@H]([C@@H](O)[C@@H]1O)[C@@]1(C)CC(=O)C(O)=C(C)[C@@H]1C[C@H]3OC(=O)[C@H](OC(=O)/C=C(\C)C(C)C)[C@@H]24` the “activity change, negative = inhibition” value was 3.25%.
For `CN(C)c1cc2c(cc1Sc1nc3c(N)nccc3n1CCNCC(C)(C)C)OCO2`, the “activity change, negative = inhibition” value was 3.61%.
In the case of `CC(C)(O)/C=C\C(=O)[C@](C)(O)[C@H]1[C@H](O)C[C@]2(C)[C@@H]3CC=C4[C@@H](C=C(O)C(=O)C4(C)C)[C@]3(C)C(=O)C[C@@]12C`, the Potency was 16.2 µM (active).
In the case of `Cc1sc2c(c1C)C(c1ccc(Cl)cc1)=N[C@@H](CC(=O)Nc1ccc(O)cc1)c1nnc(C)n1-2`, the “activity change, negative = inhibition” value was 23.5%.
With `CC1(C)CC[C@]2(NC(=O)C(C)(F)F)CC[C@]3(C)[C@H](C(=O)C=C4[C@@]5(C)C=C(C#N)C(=O)C(C)(C)[C@@H]5CC[C@]43C)[C@@H]2C1` the Potency was 4.08 µM (active).
For `Cc1[nH]ncc1-c1cc2nc([C@@H]3CC4CCN3CC4)[nH]c(=O)c2s1`, the “activity change, negative = inhibition” value was 6.86%.
For `CCn1cnc2c(Nc3cccc(Cl)c3)nc(N[C@@H]3CCCC[C@@H]3N)nc21`, the Potency was 25.7 µM (active).
In the case of `Cc1sc2c(c1C)C(c1ccc(Cl)cc1)=N[C@@H](CC(=O)OC(C)(C)C)c1nnc(C)n1-2`, the “activity change, negative = inhibition” value was 31.9%.
For `O=[N+]([O-])/C=C/c1ccc2c(c1)OCO2`, the Potency was 11.5 µM (active).
In the case of `CC1=C(O)C(=O)C=C2C1=CC=C1[C@@]2(C)CC[C@@]2(C)[C@@H]3C[C@](C)(C(=O)O)CC[C@]3(C)CC[C@]12C`, the Potency was 5.76 µM (active).
With `C=C(C)[C@@H]1CCC(C)=C[C@H]1c1c(O)cc(CCCCC)cc1O` the Potency was 25.7 µM (active).
For `O=C1/C(=C\c2ccccc2)C[C@@]2(O)[C@H]3Cc4ccc(O)c5c4[C@@]2(CCN3CC2CC2)[C@H]1O5`, the Potency was 10.2 µM (active).
With `C/C(=C\c1csc(C)n1)[C@@H]1C[C@@H]2O[C@]2(C)CCC[C@H](C)[C@H](O)[C@@H](C)C(=O)C(C)(C)[C@@H](O)CC(=O)O1` the “activity change, negative = inhibition” value was -0.361%.
With `CC(C)[C@]12O[C@H]1[C@@H]1O[C@@]13[C@@]1(C)CCC4=C(COC4=O)[C@@H]1C[C@@H]1O[C@@]13C2=O` the “activity change, negative = inhibition” value was 3.97%.
For `CC(=O)OC[C@H]1O[C@@H]([S-])[C@H](OC(C)=O)[C@@H](OC(C)=O)[C@@H]1OC(C)=O.CC[PH+](CC)CC.[Au]`, the Potency was 1.62 µM (active).
For `C/C1=C/C[C@@H](/C(C)=C/c2csc(C)n2)OC(=O)C[C@H](O)C(C)(C)C(=O)[C@H](C)[C@@H](O)[C@@H](C)CCC1`, the “activity change, negative = inhibition” value was -13.6%.
For `COC(=O)[C@]12CCC(C)(C)C[C@H]1[C@H]1C(=O)C=C3[C@@]4(C)C=C(C#N)C(=O)C(C)(C)[C@@H]4CC[C@@]3(C)[C@]1(C)CC2`, the Potency was 3.64 µM (active).
In the case of `CC[C@@]1(O)C(=O)OCc2c1cc1n(c2=O)Cc2cc3ccccc3nc2-1`, the Potency was “inactive”.
For `CC(C)(C)c1cc(C=C(C#N)C#N)cc(C(C)(C)C)c1O`, the “activity change, negative = inhibition” value was 2.35%.
In the case of `CC(C)[C@]12O[C@H]1[C@@H]1O[C@]13[C@]1(O[C@H]1C[C@H]1C4=C(CC[C@@]13C)C(=O)OC4)[C@@H]2O`, the “activity change, negative = inhibition” value was 7.8%.
In the case of `C[C@@H]1O[C@@H](O[C@H]2C[C@@H](O)[C@]3(CO)[C@H]4[C@H](O)C[C@]5(C)[C@@H](C6=CC(=O)OC6)CC[C@]5(O)[C@@H]4CC[C@]3(O)C2)[C@H](O)[C@H](O)[C@H]1O`, the “activity change, negative = inhibition” value was 1.82%.
In the case of `COc1cccc2c1C(=O)c1c(O)c3c(c(O)c1C2=O)C[C@@](O)(C(=O)CO)CC3OC1CC(N2CCOC(OC)C2)C(O)C(C)O1` (stereo not given in full), the “activity change, negative = inhibition” value was 1.3%.
With `C[C@@H]1O[C@@H](O[C@@H]2C=C3CC[C@@H]4[C@H](CC[C@]5(C)[C@@H](c6ccc(=O)oc6)CC[C@]45O)[C@@]3(C)CC2)[C@H](O)[C@H](O)[C@H]1O` the “activity change, negative = inhibition” value was 14.8%.
